HCV inh: qHTS Assay for Inhibitors of Hepatitis C Virus (HCV); Huh7.5.1 HCVcc-Cre infection, luciferase reporter, 44 h; Potency, µM (highest dose often 41.8 µM), for the others: at the highest dose activity change, negative = inhibition, hits mostly inhibitors; 340,000 compounds, 3.4% hits; further: on the % scale 0 is the no-effect control and ±100 the full control effect
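Infectious HCVcc-Cre (~0.5 moi) was added to cells just after compound, with cells seeded 4 h earlier at 1,000 per well. Luciferase activity after 44 h culture reported infection; substrate was incubated 15 min at room temperature before reading.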
Pf growth 96h: Primary qHTS for delayed death inhibitors of the malarial parasite plastid, 96 hour incubation. P. falciparum luciferase reporter growth, 96 h. Potency, µM (doses to about 28.7 µM), for inactives: at the highest dose activity change, negative = inhibition, most hits filed as inhibitors. 320,000 compounds, 6.9% hits. AID 504834, 2011; further: on the % scale 0 is the no-effect control and ±100 the full control effect
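P. falciparum expressing integrated firefly luciferase, in erythrocytes at 2% hematocrit, 0.05% parasitemia, incubated with compounds 96 h at 37 C, 5% CO2. Growth inhibition read as loss of luminescence; two-generation exposure targets delayed-death apicoplast inhibitors.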
Pf growth 48h: Primary qHTS for delayed death inhibitors of the malarial parasite plastid, 48 hour incubation. P. falciparum luciferase growth in erythrocytes, 48 h. Potency, µM (highest dose often 28.7 µM), for inactives: at the top dose activity change, negative = inhibition, actives largely listed as inhibitors. 310,000 compounds, 5.9% hits; further: on the % scale 0 is the no-effect control and ±100 the full control effect
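Read-out is firefly luciferase luminescence from an integrated reporter in P. falciparum, so falling signal marks reduced parasite growth. Infected erythrocytes were at 2% hematocrit and 0.1% parasitemia (final) in Albumax-supplemented RPMI 1640.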
AMA1 RON2 block: qHTS for Inhibitors of AMA1-RON; Towards Development of Antimalarial Drug Lead: Primary Screen | 360,000 compounds, 0.2% hits | AlphaScreen AMA1-biotinylated RON2 peptide binding | AID 720542, 2013 | Potency, µM (highest dose often 58.2 µM), for inactives: top-dose activity change, negative = inhibition, most hits filed as inhibitors;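 further: 0% = vehicle wells and -100% = peptide control; nearly all actives have a fitted effect of over 45% in size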
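AMA1 (3D7) with his tag at 25 nM final met compounds first, then biotinylated RON2 peptide at 25 nM; detection used donor plus acceptor beads, 10 µg/mL apiece, read by AlphaScreen after 30 min at room temperature.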
HCV inh confirm: qHTS Assay for Inhibitors of Hepatitis C Virus (HCV): Confirmation Assay for Cherry-picked Compounds | shares compounds with HCV inh | HCVcc-Cre infectious virus cell assay, luciferase, inhibition | Potency, µM (titrated, usually from 41.8 µM), for the others: at the highest dose activity, negative = inhibition, hits mostly inhibitors | 640 compounds, 78% hits | AID 720575, 2013; further: nearly all actives have a fitted effect of over 80% in size
HCV cytotox: qHTS Assay for Inhibitors of Hepatitis C Virus (HCV): Cytotoxicity Counterscreen for Cherry-picked Compounds | Potency, µM (titrated, usually from 41.8 µM), for the others: top-dose activity change, negative = cytotoxicity, hits mostly inhibitors | shares compounds with HCV inh | HCV host cell line cytotoxicity counterscreen | 640 compounds, 22% hits | AID 720576, 2013;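 further: 44 h compound exposure; on the % scale 0 is the no-effect control and ±100 the full control effect; nearly all actives have a fitted effect of over 55% in size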
* marks the source's active call; other numbers are inactive results; ? = inconclusive; . = not tested or not shown; [ ] = another dose, or the depositor's remark. An excerpt weighted towards active compounds, which were near 11% of everything screened. The call rests on the fitted dose curve; in most records, active means well fitted curve in the direction sought with a large enough effect; inconclusive means small, poorly fitted or top-dose-only effect, or another doubt; inactive means no such curve, though single readings can be large; an effect the other way counts as inactive or inconclusive. Potency means the concentration at half of the fitted maximal effect.

SMILES	HCV inh	Pf growth 96h	Pf growth 48h	AMA1 RON2 block	HCV inh confirm	HCV cytotox
Cc1cc(Nc2cccc(F)c2)nc(-c2ccccc2O)n1	4.5µM*	2%	?	33%	7.9µM*	-2%
COc1ccc(C(=O)c2ccc(N(C)C)cc2)c2ccccc12	?	9%	-20%	-24%	-22%	-19%
COc1ccc(C2CC(c3cccs3)=Nc3ccccc3S2)cc1 (stereo unspecified)	?	?	11%	-27%	?	16%
CC(=O)N1CCN(Cc2nc3cc(NC(=O)c4ccc(Cl)cc4)ccc3n2C)CC1	3.5µM*	-23%	.	7%	14µM*	22µM*
CCc1nnc(NC(=O)c2ccc(Cl)c(S(=O)(=O)N3CCc4ccccc4C3)c2)s1	?	-5%	-6%	8%	.	.
O=C(CSc1ccc(Cl)cc1)Nc1ccc(N2CCN(C(=O)c3ccc(Cl)cc3)CC2)cc1	-10%	?	-23%	-6%	.	.
Cn1c(-c2ccsc2)c(-c2cccs2)c2cc(-c3ccc4cc[nH]c4c3)ccc21	1.1µM*	?	2.1µM*	0%	11µM*	-35%
COC(=O)[C@@]12C[C@@H](CC(=O)N3CCSCC3)C(=O)N(CCc3ccc(OC)c(OC)c3)C1=CCC(C)(C)C2	.	.	.	-14%	.	.
Cc1c(N2CCCCC2)[nH]c2ccccc12	.	.	.	-14%	.	.
O=S(=O)(Nc1ccc(Cl)cn1)c1ccc(Cl)cc1	17%	?	10%	1%	.	.
COCCCNC(=O)c1ccc(Cn2c(=O)c3ccccc3n(Cc3ccccc3C)c2=O)cc1	?	6%	.	0%	.	.
CC1CN(C(=O)C(c2ccccc2)c2ccccc2)CC(C)O1 (stereo unspecified)	-3%	?	.	20%	.	.
COc1ccccc1NC(=O)c1ccc(NC(=O)COC(=O)c2ccc(O)cc2)cc1	?	-22%	?	6%	?	?
Cc1cc(Cl)c2oc(C(=O)N3CCN(C(=O)c4ccco4)CC3)c(C)c2c1	?	6%	?	-6%	?	-12%
COc1ccc(OCc2cc(/C=N\NC(=O)c3ccccc3)ccc2OC)cc1	?	?	-27%	7%	.	.
CCN(CCCNC(=O)c1cn(CC)c2ccc(S(=O)(=O)N(C)C)cc2c1=O)c1cccc(C)c1	-27%	170%	?	4%	.	.
Cc1c(C(=O)C(=O)NCc2cccs2)c2ccccc2n1C	14%	24%	19%	6%	.	.
Cc1ccccc1-c1nnc(SCC(=O)N(C)c2c(N)n(Cc3ccccc3)c(=O)[nH]c2=O)n1C	7%	-2%	0%	-7%	.	.
COc1ccc(-c2csc(NC(=O)C3CSC4(C)CCC(=O)N34)n2)c(OC)c1 (stereo unspecified)	8.9µM*	?	-27%	-18%	28µM*	-15%
COc1cccc(N(C(=O)CCl)C(C(=O)NCCc2ccccc2)c2cccs2)c1 (stereo unspecified)	0.71µM*	9.3µM*	12µM*	4%	0.89µM*	0.5µM*
CSc1ccc(NC(=O)Nc2cccn(Cc3ccccc3F)c2=O)cc1	3.5µM*	13%	2%	-11%	8.9µM*	-74%
OC(COc1ccccc1)CN1CCCCC1 (stereo unspecified)	26%	.	.	-4%	.	.
COc1ccc(NC(=O)Nc2cccc(Cl)c2Cl)c(OC)n1	2.8µM*	9.3µM*	?	-4%	?	17%
CN1CCN(/N=C/c2ccc(-c3ccc([N+](=O)[O-])cc3Cl)o2)CC1	8.9µM*	3%	?	?	?	13%
Cc1cc(CN2CCCC(C(=O)Nc3ccc(-c4nc5ccccc5[nH]4)cc3)C2)n[nH]1 (stereo unspecified)	-15%	7%	?	24%	.	.
SMILES	HCV inh	Pf growth 96h	Pf growth 48h	AMA1 RON2 block	HCV inh confirm	HCV cytotox
O=C(CSc1nnc2c(n1)[nH]c1ccc(F)cc12)N1CCOCC1	2%	10%	3%	15%	.	.
COCCCNC(=O)CCC(=O)NNc1nc2ccccc2c2nc(C)nn12	13%	?	-6%	-5%	.	.
Cc1ccc(C(=O)CCNc2ccc(F)c(Cl)c2)o1	3.2µM*	44%	5%	-4%	2.8µM*	-22%
O=C(CN1C2=NCCN2c2ccccc21)C12CC3CC(CC(C3)C1)C2	?	-14%	?	-1%	28µM*	11%
Oc1ccccc1N=Nc1nc(-c2ccccc2)c(-c2ccccc2)[nH]1	3.5µM*	2.1µM*	.	?	7.9µM*	-43%
COc1ccc(OC)c(CC(=O)Nc2ccc3c(c2)c(=O)n(C)n3Cc2cccc(C(F)(F)F)c2)c1	.	.	.	1%	.	.
COc1cc(C)c(C(=O)Oc2cc(C)c(C(=O)O)c(O)c2)c(O)c1	0.79µM*	-14%	-6%	-1%	-10%	-13%
CCCNC(=O)N1CCC(C(=O)c2cccc(F)c2)CC1	20%	?	1%	-10%	.	.
CCn1nc(C)c(CNC(=O)c2ccc(OC3CCN(Cc4ccccn4)CC3)cc2)c1C	1µM*	49%	-7%	26%	0.56µM*	1.1µM*
O=[N+]([O-])c1ccc(S(=O)(=O)CC(CN2CCCCC2)N2CCCCC2)cc1 (stereo unspecified)	4.5µM*	14%[5.75 µM]	19%[5.75 µM]	-1%	11µM*	20µM*
Cc1ccc(NC(=O)C(=O)NCCc2c[nH]c3ccccc23)cc1C	10%	79%[1.15 µM]	46%	-10%	.	.
O=C(Nc1cccnc1Cl)c1cc2ccccc2o1	11%	314%	.	0%	.	.
COc1ccc(-c2cncnc2N)cc1OC	.	.	.	2%	.	.
COc1ccc(C2CC(=O)C3=C(C2)Nc2ncnn2C3c2ccccc2C)c(OC)c1 (stereo unspecified)	3.5µM*	8.3µM*	7.4µM*	-4%	7µM*	22%
CC1(C)CC(=O)C2=C(C1)c1c(ccc3ccccc13)NC2c1ccc(Br)o1 (stereo unspecified)	-23%	?	.	-4%	.	.
CCc1ccccc1NC(=S)/N=C(\N)Nc1nc(C)c2cc(C)ccc2n1	?	?	2.9µM*	26%	10µM*	?
COCCNC(=O)c1c[nH]c2ccc(S(=O)(=O)N(C)c3ccc(C)c(C)c3)cc2c1=O	-12%	?	.	3%	.	.
CCCN(C(=O)c1cn(-c2ccccc2)nc1-c1ccc(OC)cc1)C1CCS(=O)(=O)C1 (stereo unspecified)	0%	?	?	21%	.	.
Cc1nn(C)c(C)c1NC(=O)CCSc1nc(-c2ccco2)cc(C(F)(F)F)n1	4µM*	.	-27%	0%	?	-22%
COc1ccc(C(=O)N(C)c2c(C)n(C)n(-c3ccccc3)c2=O)cc1OC	9%	-6%	51%	1%	.	.
CC1CN(C)C(C)c2c1oc1ccc([N+](=O)[O-])cc21 (stereo unspecified)	?	8%	21%	-2%	25µM*	23%
CCCCNC(=O)C[C@@H]1C[C@@]2(C(=O)OCC)CCC=C2N(Cc2ccc(Cl)cc2Cl)C1=O	.	.	.	-3%	.	.
CCOc1ccc2nc(N/C(N)=N/C(=S)Nc3cccc(C)c3)nc(C)c2c1	5.6µM*	?	?	45%	7.9µM*	-19%
